Tg IFNy HTS = inhibitors of Toxoplasma gondii growth with IFN-gamma | Toxoplasma gondii growth in IFN-gamma-treated host cells; stronger effect = lower value | activity change, negative = inhibition, % (concentration not given with the values) | 69,000 tested, 3.8% active | AID 1259416; in the data active means activity change below about -70%, passing the limit was not always enough;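 further: host cells are HeLa cells infected with Toxoplasma gondii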
* = called active by the depositor. Shown is part of a subset that was picked to be rich in hits.

What do the screens show for `COC(=O)c1c(NCc2ccccc2C(F)(F)F)c2cccc(Cl)c2[nH]c1=O`?
Tg IFNy HTS: -2

Results for COCCN1CCC2(CC1)CC(NCc1ccc(C)s1)c1ccccc12 (stereo not given) ?
Tg IFNy HTS: -4

Results for CC1CCN(S(=O)(=O)c2ccc3c(c2)CCC(=O)N3CC(=O)Nc2cccc(Cl)c2)CC1 ?
Tg IFNy HTS: -87*

What do the screens show for `Nc1cc(N)nc(SCc2ccccc2)n1`?
Tg IFNy HTS: 172

How did Cc1cc(C)cc(NS(=O)(=O)c2cc3c4c(c2)CCN4C(=O)CC3)c1 do in these assays?
Tg IFNy HTS: -79*

Results for CC(C)(C)OC(=O)Nc1cc(-c2cn[nH]c2C2CCCN(C(=O)OC(C)(C)C)C2)ccn1 (stereo not given) ?
Tg IFNy HTS: -102*

What do the screens show for `NC(=O)C1(N2CCCCC2)CCN(c2ncc(NC(=O)c3ccc(F)cc3)cc2C(=O)O)CC1`?
Tg IFNy HTS: 3

What do the screens show for `CCN1CCOCC2(CCCN(C(=O)c3cn(C)cn3)C2)C1` (stereo not given)?
Tg IFNy HTS: -63

Results for Cc1ccc(C)c(OCC(=O)N(C)Cc2cc(C(C)C)on2)c1C ?
Tg IFNy HTS: 10

Results for O=c1c(-c2cc(O)c(O)c(O)c2)coc2cc(O)c(O)c(O)c12 ?
Tg IFNy HTS: 19

How did CCOc1ccc(C(=O)N2CCC3(CC2)Nc2cccnc2NC3=NC2CCCC2)cc1 do in these assays?
Tg IFNy HTS: 254

How did O=C(Cc1ccccc1)N1CCOCC2(CN(Cc3ccncc3)CCO2)C1 (stereo not given) do in these assays?
Tg IFNy HTS: 0

What do the screens show for `CC(=O)NCC(=O)N1Cc2ccnn2CC(c2nc(C)no2)C1` (stereo not given)?
Tg IFNy HTS: -2

How did C[C@]12OC(C[C@]1(O)CO)n1c3ccccc3c3c4c(c5c6ccccc6n2c5c31)CNC4=O do in these assays?
Tg IFNy HTS: -82*

Results for COCCN1CCO[C@H]2CCN(C(=O)c3ccc(C)s3)C[C@H]21 ?
Tg IFNy HTS: 12

Results for O=C(Cn1ncc2c(N3CCN(c4ccccn4)CC3)ncnc21)Nc1ccc(Cl)cn1 ?
Tg IFNy HTS: -83*

How did Cc1ccc(NC(=O)c2nnn(Cc3nc(-c4cccc(Cl)c4)oc3C)c2C)c(Cl)c1 do in these assays?
Tg IFNy HTS: -3

How did CN(C)c1ccc(CNC(=O)c2cn3c(n2)CCCC3)cc1 do in these assays?
Tg IFNy HTS: 75

Results for COc1ccccc1CN1CCOCC1c1csc(C)n1 (stereo not given) ?
Tg IFNy HTS: 57

How did CSc1scc(NS(=O)(=O)c2ccc(Cl)cc2)c1S(=O)(=O)C(C)C do in these assays?
Tg IFNy HTS: -47

How did Cc1nc(N[C@H]2CCN(Cc3ccccc3)C2)c2cnn(C)c2n1 do in these assays?
Tg IFNy HTS: 9

How did COC1C2CCC1N(C(=O)c1cccc3c1OCCO3)CCO2 (stereo not given) do in these assays?
Tg IFNy HTS: -46

Results for CN(C)CC1(O)CCN(C(=O)c2cc(-c3ccc(O)cc3)n[nH]2)C1 (stereo not given) ?
Tg IFNy HTS: -1

Results for CC(=O)O[C@H]1CC[C@H]2[C@@H]3CCc4cc(O)ccc4[C@H]3CC[C@]12C ?
Tg IFNy HTS: -6

Results for OC1CCN(c2ccnc(N3CCC4(CCOCC4)CC3)n2)CC1 ?
Tg IFNy HTS: -46

What do the screens show for `COc1cc(N2C[C@H]3C[C@H](CC(=O)N(C)C)O[C@@H]3C2)ncn1`?
Tg IFNy HTS: 5

What do the screens show for `Cc1ccc(SC(=O)c2csnn2)cc1`?
Tg IFNy HTS: -102*

Results for COc1ccccc1Nc1nc(-c2nnc(-c3ccccc3)o2)nc2ccccc12 ?
Tg IFNy HTS: -92*

How did Cc1ccc(CSC2=Nc3ccccc3C3=NC(CC(=O)NCc4ccc(F)cc4)C(=O)N23)cc1 (stereo not given) do in these assays?
Tg IFNy HTS: -45

How did O=C1COc2ccc(C(=O)C3CCN(C(=O)C4CCC4)CC3)cc2N1 do in these assays?
Tg IFNy HTS: -43

How did O=C1CC[C@@H](NCC2=COCCO2)[C@H](c2ccccc2F)N1 do in these assays?
Tg IFNy HTS: -37

How did CCCN1C(=O)CCc2cc(NC(=O)Cc3ccc(Cl)cc3)ccc21 do in these assays?
Tg IFNy HTS: -9

What do the screens show for `CN(C)CCN1C2(CCN(Cc3nccs3)C2)c2ccccc2S1(=O)=O` (stereo not given)?
Tg IFNy HTS: 0

How did O=C(NCCc1csc(-c2ccc(Cl)cc2)n1)C(=O)Nc1ccc(F)cc1F do in these assays?
Tg IFNy HTS: 18

What do the screens show for `Cc1nc(SCC(=O)N2CCCC(c3nc4ccccc4cc3C(N)=O)C2)oc1C` (stereo not given)?
Tg IFNy HTS: 63

Results for CCn1c(C2CCCN(C(=O)c3nn(C)c4ccc(C)cc34)C2)n[nH]c1=O (stereo not given) ?
Tg IFNy HTS: 1

How did O=C1CCc2cc(S(=O)(=O)NCC(c3ccccc3)c3c[nH]c4ccccc34)ccc2N1 (stereo not given) do in these assays?
Tg IFNy HTS: 35

How did Cc1nc(C)n(CC(=O)NCCc2nc3ccccc3n2C)n1 do in these assays?
Tg IFNy HTS: 70

Results for Cc1c(-c2ccccc2)n(-c2ccccc2)c2ccccc12 ?
Tg IFNy HTS: -90*

Results for CS(=O)(=O)N1CCOC2CCN(C(=O)c3ccoc3)CCC21 (stereo not given) ?
Tg IFNy HTS: 2

How did CSc1cccc(NC(=O)N2CCCCC2CCN2CCCC2=O)c1 (stereo not given) do in these assays?
Tg IFNy HTS: 4

What do the screens show for `CC(C)NC(=O)CC1[C@H]2CN(Cc3ccc(F)cc3)C[C@@H]12` (stereo not given in full)?
Tg IFNy HTS: 26

Results for COc1ccc(Oc2cccc(F)c2CNC(=O)c2ccc(OC)cc2)cc1 ?
Tg IFNy HTS: -88*

What do the screens show for `Cn1cc(CN2CC[C@@H]3[C@H]2CCN3Cc2cccs2)cn1`?
Tg IFNy HTS: -10

How did COCCN1CC2(CCN(C(=O)NCc3ccccc3)CC2)C2(CCNC2=O)C1 (stereo not given) do in these assays?
Tg IFNy HTS: -37

How did COc1ccc(OCC(=O)Nc2cccc(-c3nnc4c5ccccc5c(C)nn34)c2)cc1 do in these assays?
Tg IFNy HTS: -76*

What do the screens show for `CC1CCN(S(=O)(=O)c2ccc3c(c2)CCC(=O)N3CC(=O)Nc2ccccn2)CC1`?
Tg IFNy HTS: 10

What do the screens show for `COc1cc(-c2nc(Nc3ccc(C)cc3)c3ccccc3n2)cc(OC)c1OC`?
Tg IFNy HTS: -93*

Results for COc1ccc(-c2nc(Nc3ccc(CN4CCC(C)CC4)cc3)c3ccccc3n2)cc1 ?
Tg IFNy HTS: -41

What do the screens show for `Cn1cc(CC(=O)NCc2cnn3ccccc23)c2ccccc21`?
Tg IFNy HTS: 42

What do the screens show for `CC1(C)CC(=O)c2cnc3nc(N)nn3c2C1`?
Tg IFNy HTS: -12

Results for CCN(CC)c1ncnc2c1cnn2-c1ccccc1 ?
Tg IFNy HTS: inactive

What do the screens show for `O=C(CSc1nnc(Cc2ccccc2)n1Cc1ccccc1)c1ccc(Cl)s1`?
Tg IFNy HTS: -12

How did c1cnn(Cc2cnc3n2CCN(CC2CCOCC2)C3)c1 do in these assays?
Tg IFNy HTS: inactive

What do the screens show for `COc1ccc2cc(-c3cc(-c4cc(Cl)cc(Cl)c4)nn3[C@@H](C)c3ccc(C(=O)NCCC(=O)O)cc3)ccc2c1`?
Tg IFNy HTS: -73*

Results for OC[C@H]1O[C@@H](n2cnc3c(NC4CCCC4)ncnc32)[C@H](O)[C@@H]1O ?
Tg IFNy HTS: -2

What do the screens show for `Cc1ccc(C)c(NC(=O)CCNC2CCN(C(=O)c3ccccc3)CC2)c1`?
Tg IFNy HTS: 88

How did CCc1ccc(CCC(=O)N2CCOC(C(F)(F)F)C2)cc1 (stereo not given) do in these assays?
Tg IFNy HTS: -5

Results for O=C(O)c1cc([N+](=O)[O-])ccc1NCCCc1ccccc1 ?
Tg IFNy HTS: 30

Source: PubChem (Broad Institute)
